Laboratory results: PubChem BioAssay AID1259422 (The Scripps Research Institute Molecular Screening Center, 2018)
In all, about 640,000 compounds went through this assay and about 9,300 (1.5%) were called active. Many of the other results were omitted from the sample, so actives are more common in it than they were. Values without a mark were called inactive. Cut-off read from the data, not from the text of the source: active = inhibition above about 32%; inactive = the rest.

Experiment: TEAD-YAP interaction inhibition, primary screen, TEAD-YAP interaction inhibitor project, luminescence, HEK-TIYL cells (AID 1259422);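 note: 0% = median of test compound wells and 100% = reference inhibitor wells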
Details: TEAD-Gal4/YAP UAS-luciferase luminescence, at 9.12 µM, active compounds read high

Row | SMILES | inhibition
1 | CN(CCO)c1ccc(/C=N/Nc2nncc3ccccc23)cc1 | 76.3% (active)
2 | COc1cc(/C=C2/SC(=S)N(CC(=O)O)C2=O)cc2c1OCO2 | 2.97%
3 | COC(=O)NNc1ncnc(N)c1[N+](=O)[O-] | 2.66%
4 | CC1CN(Cc2cccc3ncccc23)Cc2ccccc2O1 (stereo unspecified) | -3.29%
5 | CCOc1ccc(/C=N/Nc2ncnc3nc[nH]c23)cc1 | 81.1% (active)
6 | CC(=O)N1CCc2c(sc(NC(=O)CCSc3ccccc3)c2C(N)=O)C1 | 3.99%
7 | O=C(CSc1cccc[n+]1[O-])Nc1nc2ccccc2s1 | 3.26%
8 | O=C1CCCN1CCCNc1cc(-c2cccs2)ncn1 | -13.2%
9 | CCc1ccc2oc(-c3ccc(NC(=O)c4ccccc4[N+](=O)[O-])cc3)nc2c1 | -50.9%
10 | Cc1[nH]c2ccccc2c1CCNC(=O)/C(=C/c1ccccc1)NC(=O)c1cccc(Br)c1 | 2.37%
11 | COc1ccccc1OCC(=O)Nc1ncc(Cc2cccc(C)c2)s1 | 3.43%
12 | FC(F)(F)c1cccc(-c2ccc(/C=N/Nc3nn[nH]n3)o2)c1 | 4.88%
13 | CCOC(=O)C(=O)C(C#N)c1ccc(OC(C)C)cc1 (stereo unspecified) | 2.75%
14 | CCOc1ccc(C2C(C#N)=C(N)N(c3cccc([N+](=O)[O-])c3)C3=C2C(=O)CC(C)(C)C3)cc1 (stereo unspecified) | -5.19%
15 | CC1CCCN(C(=O)Cn2c(=O)oc3ccccc32)C1 (stereo unspecified) | 7.96%
16 | COc1ccc(CNCc2c(C(=O)O)[nH]c3ccccc23)cc1 | -5.51%
17 | O=[N+]([O-])c1ccc(NC(=S)Nc2ccc(Br)cn2)cc1 | 2.08%
18 | C/C(=N/NC(=O)c1ccccn1)c1ccccc1 | 14.7%
19 | COc1cc(C2Nc3ccc(C(=O)c4ccccc4)cc3NC3=C2C(=O)CCC3)cc(OC)c1OC (stereo unspecified) | 59.8% (active)
20 | CN(CCC#N)C(=O)Cn1ncc2c1-c1ccccc1OC2 | 4.76%
21 | CCN1CCN(C(=O)c2ccc(OC)cc2OC)CC1 | 2.8%

Row | SMILES | inhibition
22 | Cc1ccc(C)c(C(=O)NCc2nc(-c3ccccc3)no2)c1 | 9.38%
23 | CC(C)n1cnc2c(NCCc3ccc(O)cc3)nc(Nc3cnccn3)nc21 | 36.5% (active)
24 | Cc1cc(C)cc(OCC(=O)Nc2sc3c(c2C(N)=O)CCCC3)c1 | -1.21%
25 | CC(C(=O)O)c1ccc(NC(=O)OC(C)(C)C)cc1 (stereo unspecified) | 32.1% (active)
26 | CNC(=O)COC(=O)c1c(Cl)cccc1Cl | -0.51%
27 | c1cncc(-n2cnc(-c3ccnc(Nc4ccc(N5CCOCC5)cc4)c3)n2)c1 | -10.2%
28 | Cc1ccc(Oc2ccc(NC(=O)c3ccc(Br)c([N+](=O)[O-])c3)cc2)cc1 | 20.9%
29 | O=C(CNC1CCCC1)NCc1ccc2c(c1)OCO2 | -2.55%
30 | Cn1nccc1C(=O)N1CCC[C@@H]2CN(C(=O)Cc3ccc(F)cc3)CC[C@H]21 | 6.31%
31 | COc1ccc(Cl)cc1NC(=S)NC(C)c1ccncc1 (stereo unspecified) | 2.52%
32 | CN(C(=O)c1cc(-c2ccc(O)cc2)on1)c1ccccc1 | 60% (active)
33 | Cc1ccc(NC2=C(Cl)C(=O)OC2OC(=O)c2ccccc2Br)cc1 (stereo unspecified) | 9.63%
34 | O=C(c1cccc(Cl)c1)N1CCN(c2ccc([N+](=O)[O-])c(N3CCOCC3)c2)CC1 | 13.5%
35 | CC(C)c1ccc(OCC(O)CN2CCN(c3ccccn3)CC2)cc1 (stereo unspecified) | -5.32%
36 | CC/C(=N/Nc1nnc2c(n1)[nH]c1ccccc12)c1ccccc1 | 0.16%
37 | Cc1cccc(NC(=O)CC2SC(=Nc3ccccc3)NC2=O)c1 (stereo unspecified) | 3.61%
38 | Cc1nc2sc(C(c3ccc([N+](=O)[O-])cc3)N3CC(C)CC(C)C3)c(O)n2n1 (stereo unspecified) | 21.1%
39 | O=C(O)c1cc(-c2ccc(-c3ccccc3)cc2)nc2ccccc12 | 84.8% (active)
40 | O=C(NCc1ccccc1)C1CC12CCN(C(=O)Cc1ccsc1)CC2 (stereo unspecified) | -4.7%
41 | CNC(=O)c1ccccc1Nc1cc(NC(=O)Cc2ccc([N+](=O)[O-])cc2)ncc1C(F)(F)F | 78.8% (active)
42 | Oc1cccc(/C=N/Nc2ccc(Cl)nn2)c1O | 79.2% (active)

Row | SMILES | inhibition
43 | COc1ccc(C(=O)N/C(=C/c2ccc(Cl)cc2)C(N)=O)cc1 | -2.4%
44 | CCc1cc(C)cc(OCC(O)Cn2c(C)nc3ccccc32)c1 (stereo unspecified) | 26.7%
45 | Cc1cccc(Cn2c(NCc3ccc4c(c3)OCO4)nc3c2c(=O)n(C)c(=O)n3C)c1 | 3.24%
46 | CC(=O)C(C(C)=O)c1cc(Nc2ccc(C)cc2)c2c3c(onc13)-c1ccccc1C2=O | 3.02%
47 | Brc1ccc2nc(-c3cccs3)cn2c1 | 37.5% (active)
48 | COc1cc(OC)cc(C(=O)N/N=C(\C)CC(=O)NC2CCCCCCC2)c1 | 54.5% (active)
49 | CC(C)n1cnc2c(NC3CCN(Cc4ccccc4)CC3)nc(Nc3ccc(N4CCOCC4)cc3)nc21 | 55.8% (active)
50 | COc1ccc(OC)c(C2C=C(c3ccc(Br)cc3)Nc3ncnn32)c1 (stereo unspecified) | 3.26%
51 | CC(=O)N1CCc2cc(S(=O)(=O)NC3CCCCC3)ccc21 | 10.8%
52 | Nc1c(Cl)cc(N2C(=O)c3cccc([N+](=O)[O-])c3C2=O)cc1Br | -3.28%
53 | CC(C)N(CC(=O)N1c2ccccc2CC1C)Cc1ccccc1 (stereo unspecified) | -1.32%
54 | Cc1ccc2oc(=O)c3cnn(CC(=O)N4CCN(c5ccccn5)CC4)c3c2c1 | 1.66%
55 | Cc1cccc(NC(=O)c2sc3nc4c(cc3c2N)CCC4)c1C | 36.1% (active)
56 | Cc1ccc(NC(=O)c2cc(S(=O)(=O)N3CCC(C)CC3)ccc2F)cc1F | -4.47%
57 | COc1cccc(/C=N/NC(=O)C(C)Nc2ccc(Br)cc2)c1O (stereo unspecified) | 23.5%
58 | CC(=O)Nc1ccc2nc(SCC(=O)Nc3ccccc3F)sc2c1 | -58.7%
59 | COc1cc(Br)cc(/C=N/NC(=O)c2cc(-c3ccccc3)n[nH]2)c1O | 15.7%
60 | Cc1ccc(C)c(N(Cc2ccccc2C)S(C)(=O)=O)c1 | -3.99%
61 | CCN1/C(=c2/s/c(=C3/C(=O)N(c4ccccc4)NC3=Nc3ccccc3)n(CC)c2=O)Sc2ccc(OC)cc21 | 5.23%
